Vaccinia mCherry: inhibitors of vaccinia virus infection (mCherry reporter signal); Vaccinia virus mCherry reporter infection, fluorescence; Potency, µM (top dose mostly 36.5 µM), actives largely listed as inhibitors; 310,000 compounds, 0.63% hits; AID 720579; calls by dose curve; tested in A549 cells; further: nearly all actives have a fitted effect of over 35% in size
HCV inhibitor: blocks hepatitis C virus; 340,000 compounds, 3.4% hits; AID 651820; Huh7.5.1 HCVcc-Cre infection, luciferase reporter, 44 h; Potency, µM (titrated, usually from 41.8 µM), hits mostly inhibitors
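Antiviral activity was scored by luciferase reporter output from cells infected with HCVcc-Cre (~0.5 moi) in presence of compound, 44 h infection period, cells seeded 1,000/well 4 h prior.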
HCMV antiviral: blocks human cytomegalovirus replication; HFF cells, HCMV-luciferase reporter, 72 h; active compounds read low; activity change, negative = inhibition, % at 57.5 µM; 410,000 compounds, 4.5% hits; in the data active means activity change below about -60%; inconclusive means no clear call, values can overlap the other calls; inactive means above about -39%
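Inhibition of viral replication was scored as loss of reporter luminescence in HFFs infected with HCMV-luciferase (MOI 1 PFU/cell) for 72 h; compounds tested at 2 doses, normalized to buffer and Salinomycin controls.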
VACV Venus inh: inhibitors of vaccinia virus (Venus reporter); 330,000 compounds, 0.46% hits; Potency, µM (series often up to 36.5 µM), usual class: inhibitors; Vaccinia virus Venus reporter expression, fluorescence; AID 720580; calls by dose curve; tested in A549 cells; further: nearly all actives have a fitted effect of over 30% in size
Sm TGR inh: blocks Schistosoma mansoni thioredoxin glutathione reductase; purified TGR, DTNB reduction, TNB absorbance 405 nm; AID 485364; Q962Y6; 360,000 compounds, 3% hits; Potency, µM (titrated, usually from 114 µM), hits mostly inhibitors; further: nearly all actives have a fitted effect of over 60% in size
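TGR 20 nM + NADPH 100 uM (dispensed conc.), cpd preinc 15 min RT; start with NADPH (500 uM addition) then DTNB (15 mM addition). Kinetic TNB absorbance, 405 nm filter. Four-parameter Hill fit across titration.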
FMDV inh: blocks foot and mouth disease virus. Potency, µM (highest dose often 57.9 µM), actives largely listed as inhibitors. 410,000 compounds, 1.2% hits. FMDV antiviral cell-based qHTS; calls by dose curve; tested in HEK293T cells; further: read-out not given here; nearly all actives have a fitted effect of over 45% in size
Hits are given with their value; . = inactive; ? = inconclusive; / = no result given; ! = a repeat was not active; [ ] = another dose, or the depositor's remark. An excerpt weighted towards active compounds, which were near 9.3% of everything screened. Unless noted, the call rests on the fitted dose curve; in most records, active means well fitted curve in the direction sought with a large enough effect; inconclusive means small, poorly fitted or top-dose-only effect, or another doubt; inactive means no such curve, though single readings can be large; an effect the other way counts as inactive or inconclusive.

SMILES | Vaccinia mCherry | HCV inhibitor | HCMV antiviral | VACV Venus inh | Sm TGR inh | FMDV inh
COc1ccc(/C=N/NC(=O)COc2ccccc2-c2ccccc2)cc1 | ? | 5.62µM | -68.4 | 3.55µM | . | ?
C/C(=N/OC(=O)c1ccc(C)cc1)c1ccc(N2C(=O)C3CCCCC3C2=O)cc1 (configuration not stated) | . | . | . | . | . | ?
C[C@@H](CSc1ccccc1)CN1CC[C@H](NC(=O)OCc2ccccc2)CCC1=O | . | 11µM | -78 | ? | . | .
COCCCN1CN(Cc2ccco2)CNC1=S | . | . | . | . | . | .
COc1ccc(Br)c(/C=N/NC(=O)COc2ccc(-c3ccccc3)cc2)c1 | . | 7.94µM | . | . | . | .
CCc1ccc(C2CC(=O)c3c([nH]c(C(=O)OCCOc4ccccc4)c3C)C2)cc1 (configuration not stated) | .[7.34 µM] | / | -73 | .[7.34 µM] | . | ?
Cc1cc(C(=O)COC(=O)C(C)NC(N)=O)c(C)n1Cc1ccco1 (configuration not stated) | . | . | . | . | . | .
Cc1ccc(C(=O)OCC(=O)Nc2ccccc2)cc1NC(=O)c1ccco1 | / | . | . | / | . | .
COc1ccc(S(=O)(=O)NCCc2sc(C)nc2C)cc1 | . | / | . | . | . | .
O=C(CCc1nc(-c2ccc(F)cc2)no1)Nc1cccc(C(=O)NC2CC2)c1 | / | 14.1µM | . | / | / | 39.8µM
Cc1ccc(C(=O)OCC(=O)Nc2ncc(Cl)cc2Cl)cc1NC(=O)c1ccco1 | . | . | . | . | 45µM | .
COc1ccc(CCNC(=S)Nc2cccc3ccccc23)cc1 | . | ? | . | . | . | .
Nc1nc(CCl)nc(Nc2ccc3ccccc3c2)n1 | ? | 0.89µM | -93 | ? | 16µM | .
COc1ccc(NC(=S)Nc2nc(CC(=O)Nc3ccccc3OC)cs2)cc1 | / | 31.6µM | ? | / | ? | 22.4µM
COc1ccc(CC(=O)OCC(=O)N2N=C(c3ccccc3)CC2c2ccc(OC)cc2)cc1 (configuration not stated) | . | . | . | . | . | .
COc1ccc(N2C(=O)CCSC23C(=O)N(Cc2ccc(F)cc2)c2ccccc23)cc1 (configuration not stated) | 11µM | / | ? | ? | . | .
O=P1(Oc2ccccc2)OCCCS1 (configuration not stated) | / | . | . | / | . | 35µM
CCOc1ccc2[nH]c(=O)c(CN(CCN3CCCC3)C(=S)Nc3ccccc3OCC)cc2c1 | / | ? | -63.6 | / | . | .
FC(F)Oc1ccc(NC(=S)NCc2ccccc2)cc1Cl | / | 12.6µM | ? | / | . | .
COc1ccc2c(c1)[C@@H](NC(=O)OCc1ccccc1)[C@H](C)[C@@H](c1ccccc1)N2Cc1ccccn1 | / | / | . | / | / | /
CSc1ccc(S(=O)(=O)NCc2ccc(Cl)cc2Cl)cc1 | / | . | . | / | . | .
COCCn1cnc2c(c1=O)c1nc3ccccc3nc1n2/N=C/c1ccco1 | / | . | . | / | 45µM | ?
Cc1ccc(C)c(N2CCN(C(=O)C3CCCN(c4ncnc5c4nc4n5CCCCC4)C3)CC2)c1 (configuration not stated) | / | . | -69 | / | . | ?
O=C(Nc1ccccc1)c1ccc(-c2ccc(F)cc2)s1 | . | . | . | . | / | .
COCCn1cnc2c(c1=O)c1nc3ccccc3nc1n2/N=C/c1ccc(OC)c(OC)c1 | . | . | . | . | . | .
SMILES | Vaccinia mCherry | HCV inhibitor | HCMV antiviral | VACV Venus inh | Sm TGR inh | FMDV inh
Cc1ccc(S(=O)(=O)N2CCC(=O)N(CCOCc3cccc(F)c3)CC2)cc1 | . | .[8.37 µM] | . | . | . | .
Cc1ccc2sc(-c3ccc(NC(=O)c4cc(-n5cnnc5)ccc4Cl)cc3)nc2c1 | / | 0.89µM | ? | / | . | .
O=C(NC1CCCCCCC1)c1cc(COc2ccc3ncccc3c2)on1 | . | ? | ? | . | . | 3.5µM
CC(C)c1ccc(C2CC(=O)N3CN(Cc4ccco4)CSC3=C2C#N)cc1 (configuration not stated) | / | . | . | / | 2.24µM | ?
Cn1c(=O)c2c(SCc3ccccc3)nc(-c3ccco3)nc2n(C)c1=O | / | . | / | / | . | /
Cc1ccc(S(=O)(=O)N2CCC(=O)N(C(COCc3cccc(C(F)(F)F)c3)Cc3ccccc3)CC2)cc1 (configuration not stated) | ? | 10µM | . | . | . | .
CC(=O)/C=C\c1cn(-c2ncc(C(F)(F)F)cc2Cl)c2ccccc12 | / | ? | . | . | . | 32µM
CCOc1ccc(CCNC(=O)COC(=O)/C=C/c2ccco2)cc1OCC | / | . | . | / | . | .
CSCCC(NC(=O)c1ccco1)C(=O)N1CCCCCCC1 (configuration not stated) | . | . | . | . | . | .
O=C(Cc1cc(=O)[nH][nH]1)N/N=C/c1cccc(Cl)c1Cl | . | . | -102.1! | . | . | .
CN(C(=O)CSc1cc(Cl)ccc1Cl)C1CCS(=O)(=O)C1 (configuration not stated) | . | . | . | . | / | .
Cc1ccc(Cl)cc1N1CCN(C(=O)c2ccc(CS(=O)(=O)c3ccc(Br)cc3)o2)CC1 | . | / | -68 | . | . | ?
Cc1c(C(=O)OCCOc2ccccc2)[nH]c2c1C(=O)CCC2 | . | 13µM | -79 | . | . | .
CC1CN(C(=O)COc2coc(CN3CCc4ccccc4C3)cc2=O)CC(C)O1 (configuration not stated) | . | . | . | . | . | .
CCCOc1ccc(C2c3c(-c4ccccc4O)n[nH]c3C(=O)N2CCc2ccccc2)cc1OCC (configuration not stated) | ? | / | -90 | ? | . | .
Cc1sc(NC(=O)Cn2cnnn2)nc1-c1ccc(Cl)cc1 | / | . | ? | / | . | .
C[N+]12CCC(CC1)C(=C(c1ccccc1)c1ccccc1)C2 | ? | ? | ? | ? | . | .
CCCc1c(C(=O)OCC)[nH]c2c1C(=O)CCC2 | . | ? | . | . | . | .
CC(=O)c1ccc(OC2(C)CCN(Cc3ccccc3OC(F)F)C2)cc1 (configuration not stated) | . | / | . | . | / | .
O=C(N[C@@H]1c2ccccc2C2(CCN(C(=O)c3ccc4c(c3)OCCO4)CC2)[C@H]1O)c1cccnc1 | . | / | / | . | / | .
CCOc1ccc(C2CC(=O)c3c([nH]c(C(=O)OCCOc4ccccc4)c3C)C2)cc1 (configuration not stated) | . | / | -106 | ? | . | .
CCOc1ccc(C(C)NC(=O)c2ccccc2OCc2c(C)noc2C)cc1OCC (configuration not stated) | . | / | . | . | . | .
COC(=O)[C@H]1[C@H](CO)[C@H]2Cn3c(cccc3=O)[C@@H]1N2CC1CC1 | / | / | . | / | / | /
O=C(O)COc1ccccc1/C=N/NC(=O)COc1ccc(-c2ccccc2)cc1 | . | . | . | . | . | .
CN(C(=O)CN1C(=O)S/C(=C\c2ccccc2Cl)C1=O)C1CCS(=O)(=O)C1 (configuration not stated) | / | . | ? | / | . | ?
COC(=O)C1=C(c2ccc(OC)c(OC)c2)C[C@@H]2CC[C@H]1N2C(=O)N1CCCCC1 | . | . | ? | . | . | .
O=c1[nH]nc(N/N=C/c2ccc(Cl)cc2Cl)c(=O)[nH]1 | . | . | . | . | . | .

Screening results: PubChem, National Center for Advancing Translational Sciences (NCATS)
